High-throughput results (PubChem BioAssay)
In the library only some 3.9% were active in any assay of this set; here they are far more common.
HT1080NT lethal – kills 2HG-producing HT-1080-NT fibrosarcoma cells; HT-1080-NT fibrosarcoma viability, CellTiter-Glo ATP luminescence, 48 h; Potency, µM (doses to about 46.1 µM), without a hit: top-dose activity, negative = less viability, usual class: cytotoxic; actives 1.6% (n = 360,000); AID 686970;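 further: NT is the 2HG producing partner of a matched IDH1 knockdown line; 0% = DMSO-treated cells and -100% = media-only wells without cells; nearly all actives have a fitted effect of over 55% in size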
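Viability by CellTiter-Glo luminescence after 48 h compound exposure at 37C of HT-1080-NT cells (750/well, RPMI, 5% FBS). % activity scaled between DMSO wells and medium-only wells, then curve-fitted and categorized by curve class.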
S2 tox – viability counter-screen for ATXN expression inhibitors; AID 651635; actives 0.49% (n = 400,000); Potency, µM (highest dose often 56.7 µM), actives largely listed as cytotoxic; S2 cells (HEK-293 line with an ATXN2-luciferase reporter) viability, CellTiter-Fluor protease fluorescence, 24 h; further: nearly all actives have a fitted effect of over 40% in size
TGFb inhibitor – blocks TGF-b signaling; HepG2 CAGA-GFP TGF-b/SMAD3 reporter, GFP fluorescence, 18 h; TGF-beta stimulated, 500 pg/mL final; Potency, µM (series often up to 46.1 µM), for the others: at the top dose activity, negative = inhibition, actives largely listed as inhibitors; actives 1.2% (n = 410,000); AID 588855; further: on the % scale 0 is the no-effect control and ±100 the full control effect; nearly all actives have a fitted effect of over 65% in size
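Inhibition of TGF-beta-driven CAGA-GFP reporter expression in HEPG2 cells is measured by cellular GFP fluorescence after 18 h stimulation with 500 pg/mL recombinant TGF-beta in 1% FBS medium at 37 degrees C.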
ATXN2 expr inh – inhibitors of ATXN2 expression | HEK-293 ATXN2-luciferase reporter, luminescence, 24 h | Potency, µM (titrated, usually from 57 µM), inactives show at the highest dose activity change, negative = inhibition, usual class: inhibitors | actives 0.72% (n = 360,000) | AID 1745845; further: on the % scale 0 is the no-effect control and ±100 the full control effect; nearly all actives have a fitted effect of over 55% in size
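ATXN2-luciferase reporter cells (luciferase flanked by upstream and downstream ATXN2 gene portions) were treated 24 h at 37 °C with compounds at up to 57 uM. SteadyGlo luminescence gave expression; GF-AFC fluorescence gave viability.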
HepG2 tox – counter-screen for TGF-b inhibitors: cytotoxicity in HepG2 cells; HepG2 CAGA-GFP viability, ATP luminescence, 18 h; Potency, µM (doses to about 46.1 µM), for inactives: at the highest dose activity change, negative = cytotoxicity, actives largely listed as cytotoxic; actives 0.76% (n = 410,000); AID 588856
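CellTiter-Glo luminescence gave cytotoxicity after 18 hours at 37 degrees C. The cells were HepG2 CAGA-GFP in 1% FBS DMEM, stimulated with 500 pg/mL TGF-beta after compound addition. %Activity was normalised to no-cell wells (complete cell-killing) and DMSO (no toxicity), and curves were fitted and classified.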
HT1080 IDH1KD tx – HT-1080 IDH1 knockdown cell toxicity (counter line); HT-1080 IDH1 knockdown viability, ATP luminescence, 48 h; actives 2% (n = 360,000); Potency, µM (top dose mostly 46.1 µM), inactives show top-dose activity, negative = toxicity, actives largely listed as cytotoxic;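 further: 0% = DMSO wells and -100% = cell-free medium wells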
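Using the IDH1-knockdown HT-1080 line run in the same batch and compound series as the NT line, viability after 48 h at 37 °C was determined by CellTiter-Glo luminescence and expressed as % activity.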
* = called active by the depositor. The call rests on the fitted dose curve; in most records, active means well fitted curve in the direction sought with a large enough effect; inconclusive means small, poorly fitted or top-dose-only effect, or another doubt; inactive means no such curve, though single readings can be large; an effect the other way counts as inactive or inconclusive. Potency means the concentration at half of the fitted maximal effect.

For CCOc1ccc(CN2CCN(Cc3cc4ccccc4[nH]3)CC2CCO)cc1 (configuration not stated) the results were HT1080NT lethal -2%, S2 tox inactive, TGFb inhibitor inconclusive, ATXN2 expr inh -28%, HepG2 tox -2% and HT1080 IDH1KD tx -14%.
For c1ccc(Nc2ccccc2Nc2ccccn2)nc1 the results were HT1080NT lethal 5%, S2 tox inactive, TGFb inhibitor 12%, ATXN2 expr inh 0%, HepG2 tox 2% and HT1080 IDH1KD tx 13%.
Screening Cn1nc(C(C)(C)C)cc1NC(=O)Nc1cc(Cl)cc(Cl)c1 returned HT1080NT lethal 16µM*, S2 tox inactive, TGFb inhibitor inconclusive, ATXN2 expr inh -37%, HepG2 tox 16µM* and HT1080 IDH1KD tx inconclusive.
For C(=C\c1ccnc2ccccc12)/c1ccc(N2CCOCC2)cc1 the results were TGFb inhibitor -22% and HepG2 tox -6%.
Screening Cc1ccc(S(=O)(=O)Nc2ccc(O)c3ncccc23)cc1 returned HT1080NT lethal inconclusive, S2 tox inconclusive, TGFb inhibitor inconclusive, ATXN2 expr inh -29%, HepG2 tox -56% and HT1080 IDH1KD tx 13µM*.
For CCc1ccc(-c2nc(CN3CCC(C(=O)NCc4ccccc4OC)CC3)c(C)o2)cc1 the results were HT1080NT lethal -22%, TGFb inhibitor inconclusive, HepG2 tox 14µM* and HT1080 IDH1KD tx -24%.
O=C1c2cccc(NCCNCCO)c2C(=O)c2cccc(NCCNCCO)c21 was read as HT1080NT lethal inconclusive, S2 tox 18µM*, TGFb inhibitor inconclusive, ATXN2 expr inh 4.5µM*, HepG2 tox -12% and HT1080 IDH1KD tx 8.2µM*.
CCCCOC(=O)c1ccc(NC(=O)c2ccc3c(c2)CCCN3S(C)(=O)=O)cc1 was read as S2 tox inconclusive, TGFb inhibitor -10%, ATXN2 expr inh 7.1µM* and HepG2 tox -31%.
Screening c1ccc(COc2ncnc3c2ncn3CCCNCC(c2ccccc2)c2ccccc2)cc1 returned HT1080NT lethal 16µM*, TGFb inhibitor 16µM*, ATXN2 expr inh inconclusive, HepG2 tox 11µM* and HT1080 IDH1KD tx inconclusive.
Cc1ccc2nc(N/N=C\c3ccc([N+](=O)[O-])o3)nc(-c3ccccc3)c2c1 was read as HT1080NT lethal inconclusive, S2 tox 11µM*, TGFb inhibitor -5%, ATXN2 expr inh inconclusive, HepG2 tox -5% and HT1080 IDH1KD tx 10%.
For CCOC(=O)c1c(C)nc2c(c1-c1cc(OC)ccc1OC)C(=O)c1ccccc1-2 the results were HT1080NT lethal -3%, TGFb inhibitor -28%, HepG2 tox 1% and HT1080 IDH1KD tx 3%.
`COc1ccccc1NC(=S)NCc1ccc2c(c1)cc(C)n2C` gave HT1080NT lethal 2%, S2 tox inactive, TGFb inhibitor inconclusive, ATXN2 expr inh 3%, HepG2 tox -30% and HT1080 IDH1KD tx -24%.
For O=C(Nc1ccc2nc(-c3ccco3)c(-c3ccco3)nc2c1)NC1CC1 the results were HT1080NT lethal -6%, TGFb inhibitor inconclusive, ATXN2 expr inh 2%, HepG2 tox -27% and HT1080 IDH1KD tx -12%.
